Experimental data published in PubChem BioAssay AID778 (Sanford-Burnham Center for Chemical Genomics, 2007).
Screen size: about 96,000 compounds; about 20,000 (21%) were called active.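 Rule for the calls: active = CYP2C19 inhibition above a set limit at 5 µM in the primary screen (cut at about 50% in these data); inactive = the rest.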 A selection follows.

Each molecule was assayed against Cytochrome P450 2C19 (Homo sapiens) (UniProt P33261) (assay: blockers of cytochrome P450 2C19 activity – biochemical, luminescence, ADME assay, primary screen (AID 778;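 note: plate controls were negative control wells for no effect and 2.5 mM tranylcypromine positive control for full effect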)). Conditions: CYP2C19 Supersomes, luciferin-H EGE luminescence, 30 min; at 5 µM; stronger effect = higher value.
Cytochrome P450 2C19 (Homo sapiens), sequence (P33261 whole entry, looked up): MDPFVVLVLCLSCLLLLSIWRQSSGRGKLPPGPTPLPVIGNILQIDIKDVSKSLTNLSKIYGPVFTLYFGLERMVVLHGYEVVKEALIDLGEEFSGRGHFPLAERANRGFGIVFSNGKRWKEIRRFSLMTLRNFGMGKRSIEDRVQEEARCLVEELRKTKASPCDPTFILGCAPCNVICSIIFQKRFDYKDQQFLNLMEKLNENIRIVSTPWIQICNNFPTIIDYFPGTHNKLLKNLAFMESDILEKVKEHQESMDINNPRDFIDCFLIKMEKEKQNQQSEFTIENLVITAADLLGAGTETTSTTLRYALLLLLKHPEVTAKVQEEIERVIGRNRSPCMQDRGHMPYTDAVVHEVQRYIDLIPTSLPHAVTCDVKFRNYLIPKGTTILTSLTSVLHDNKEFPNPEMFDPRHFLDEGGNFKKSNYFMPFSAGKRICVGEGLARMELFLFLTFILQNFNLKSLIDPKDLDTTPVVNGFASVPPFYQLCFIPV

Compound	inhibition
O=C(NCCCNCc1ccccc1)c1ccc(/C=N/O)nc1	-13.4% (inactive)
Cc1ccc(CNC(=O)C2CC(c3ccccc3[N+](=O)[O-])=NO2)o1 (stereo not drawn)	61.7% (active)
O=C(Cc1ccccc1)n1nc(-c2ccccc2)nc1NCc1ccco1	15.9% (inactive)
Cn1c(=NC(=O)c2ccco2)sc2cccc(F)c21	21.9% (inactive)
COc1ccc(S(=O)(=O)N2CCCC2)c(C)c1C	72.2% (active)
COc1cccc(-c2nn(C)c3sc(C(=O)N4CCN(c5ccccc5)CC4)cc23)c1	23.7% (inactive)
CCN1CCN(Cc2c(O)ccc3c(=O)c(-c4ccc(OC)c(OC)c4)c(C(F)(F)F)oc23)CC1	12% (inactive)
N#Cc1ccc(CSc2nnc(-c3ccccn3)n2-c2ccc(Cl)cc2)cc1	18.3% (inactive)
CCOC(=O)c1cc2sccc2n1Cc1ccc(C#N)cc1	96.9% (active)
CCOC(=O)c1c(NC(=S)NC(=O)c2ccco2)sc2c1CCCC2	-3.4% (inactive)
CC(C)Cc1oc(C(=O)O)cc1CN	4.2% (inactive)
CC1CC(C)CN(C/C=C/c2ccccc2[N+](=O)[O-])C1 (stereo not drawn)	29.7% (inactive)
C/C(Cl)=C\Cn1c(Nc2cccc(C)c2)nc2c1c(=O)n(C)c(=O)n2C	-5.6% (inactive)
CC1(C)CC(=O)C=C(NCCCNC2CCCCC2)C1	9.8% (inactive)
COc1ccc(-n2c(SC)nc(O)cc2=O)cc1	5.6% (inactive)
CCOC(=O)C1CCN(C(=O)C2CCN(S(=O)(=O)c3c(C)noc3C)CC2)CC1	14.7% (inactive)
Cc1cc(C(=O)Nc2c(C)n(C)n(-c3ccccc3)c2=O)cs1	-14% (inactive)
Cc1ccc(C(=O)NCC(=O)O)cc1S(=O)(=O)N1CCCCC1	-12.8% (inactive)
O=C(Nc1ccc2c(c1)CCC2)c1cccc(S(=O)(=O)N2CCN(c3ccc(F)cc3)CC2)c1	26% (inactive)
CC(=O)Nc1ccc(S(=O)(=O)N2CCSCC2)cc1	11.2% (inactive)
O=C(NCc1ccco1)c1nc(-c2ccccc2)n(-c2ccccc2)n1	25.6% (inactive)
CCn1c(NCCc2ccc(OC)c(OC)c2)nc2c1c(=O)n(C)c(=O)n2C	1.8% (inactive)
COc1ccc2ccccc2c1CNCc1ccccn1	15.9% (inactive)
COc1ccc(NC(=S)N2N=CCC2c2ccccc2)cc1 (stereo not drawn)	41.5% (inactive)
O=C(NCC1CCCO1)C(C(=O)c1ccccc1)n1cc(Cl)ccc1=O (stereo not drawn)	-6.7% (inactive)

Compound	inhibition
CC(=O)c1cccc(NC(=O)c2ccncc2)c1	74.6% (active)
Cn1c(=O)c(C(=O)Nc2ncccn2)c(O)c2ccccc21	7.9% (inactive)
COC(=O)c1ccc(Sc2ccc(F)cc2)c(N)c1	94.3% (active)
C=CCn1c(SCn2nnc3ccccc3c2=O)nnc1-c1ccc(Cl)cc1	87.2% (active)
CCC(=O)c1ccc(OCC(O)CN2C(=O)NC(C)(C)C2=O)cc1 (stereo not drawn)	31.7% (inactive)
Cc1ccc(-n2c(=O)c(C#N)cc3c(=O)n4ccccc4nc32)cc1C	6.5% (inactive)
CCS(=O)(=O)N1CCCC(C(=O)NCCCN(C)Cc2ccccc2)C1 (stereo not drawn)	-3% (inactive)
COc1ccc(-c2nnc(SCC(=O)c3cccs3)o2)c(OC)c1	14.1% (inactive)
CCOC(=O)/C=c1\s/c(=C\c2ccccc2OC)c(=O)n1CC(=O)N1CCOCC1	-9.3% (inactive)
O=C(C(Cc1ccccc1)n1cccc1)N1CCN(C2CCCCC2)CC1 (stereo not drawn)	98.1% (active)
FC(F)(F)c1cc(C(F)(F)F)c2ccc(N3CCN(c4ccccc4)CC3)nc2n1	-3.4% (inactive)
CCCNS(=O)(=O)c1ccc(CCC(=O)NCc2cccnc2)cc1	22.4% (inactive)
COc1cc(-c2nnc(Cn3cc(C(F)(F)F)ccc3=O)o2)cc(OC)c1OC	8.6% (inactive)
O=C(O)c1cscn1	-12.7% (inactive)
O=C(Nc1ncc2c(n1)CC(c1ccco1)CC2=O)c1ccc(Cl)cc1 (stereo not drawn)	28.4% (inactive)
O=C(Nc1cccc2ncccc12)c1ccc(-c2ccc(Cl)cc2Cl)o1	-13.7% (inactive)
CCCOc1ccc(N2CC(C(=O)Nc3ccccn3)CC2=O)cc1 (stereo not drawn)	-18.5% (inactive)
COCCNC(=S)c1ccc(OC)cc1	18% (inactive)
CCC(=O)Nc1cccc(NC(=O)c2cccnc2)c1	6.1% (inactive)
O=C(CN1CCN(c2ccccc2F)CC1)c1ccc2c(c1)OCO2	67.3% (active)
CCN(CC)CCNC(=O)CCCCCn1c(=O)[nH]c2cc(C(=O)OC)ccc2c1=O	0% (inactive)
c1cc(-n2cnnn2)ccc1NC1=NCCC1	-15.7% (inactive)
O=c1c2ccccc2nc2n1C(CSc1ccc(Cl)cc1)CN2 (stereo not drawn)	18.3% (inactive)
CC(C)c1ccc(N2CCN(C(=O)c3ccccc3NC(=O)/C=C(\C(=O)O)c3ccccc3)CC2)cc1	21.7% (inactive)
CC(=O)c1c(C)n([O-])c2ccccc2[n+]1=O	-0.9% (inactive)

Compound	inhibition
CCN1CCN(C(=O)/C=C\C(=O)O)CC1	-10.4% (inactive)
O=C(Nc1nnc(C2CC2)s1)c1ccccn1	20.4% (inactive)
CC(C)NC(=O)C(=O)NCCN1CCN(S(=O)(=O)c2ccc(Cl)cc2)CC1	7.4% (inactive)
O=C(Nc1ncc2c(n1)-c1ccccc1OC2)c1ccc(Cl)cc1	12.7% (inactive)
CSc1ccc(C#N)cc1NC(=O)c1cccc(Cl)c1	17.9% (inactive)
O=C(NC1CCCCC1)c1ccc(CNc2c(N3CCOCC3)c(=O)c2=O)cc1	9.7% (inactive)
O=S(=O)(c1ccc2ccccc2c1)N1CCN(S(=O)(=O)N2CCOCC2)CC1	20.2% (inactive)
COCCN(C(=O)CCC(=O)Nc1ccccn1)C(C(=O)NCCC(C)C)c1ccc(OC)cc1 (stereo not drawn)	42.4% (inactive)
CCc1nnc(NC(=O)CSc2nnc(-c3ccncc3)n2Cc2ccccc2)s1	41.3% (inactive)
COc1ccccc1C1C2=C(COC2=O)Nc2cc3c(cc21)OCO3 (stereo not drawn)	91.7% (active)
CCOC(=O)C1CCN(C(=O)c2oc3ccc(S(=O)(=O)N4CCCCCC4)cc3c2C)CC1	40.4% (inactive)
CCCCN(CC)CCCNC(=O)CS(=O)(=O)Cc1nc(-c2cccc(OC)c2)oc1C	-1.1% (inactive)
c1coc(CNc2ncnc3ccccc23)c1	-3.8% (inactive)
CCOC(=O)C1=C(c2ccccc2)N=C2SCC(=O)N2C1c1ccc(O)c(OC)c1 (stereo not drawn)	79.4% (active)
O=C(Oc1ccc([N+](=O)[O-])cc1)c1ccc2ccccc2n1	0% (inactive)
NC(=O)N1CCCC1C(=O)Nc1ccc(Cl)c(Cl)c1 (stereo not drawn)	54.3% (active)
O=C(CSc1ncnc2c1cnn2CCc1ccccc1)Nc1ccc(F)cc1	7.1% (inactive)
CC(C)(CCl)C(=O)Nc1ccc(Sc2ccc(F)cc2)cc1	-1.4% (inactive)
CSc1ccccc1-c1nnc(-c2ccc(Cl)cc2)o1	-15.2% (inactive)
CCn1c(Cc2cccs2)nnc1SCC(=O)c1ccc(C)cc1	94.1% (active)
CCOC(=O)c1cc2n(c1N)-c1ccccc1C2=O	26.7% (inactive)
C=CCN(C(=O)Nc1ccc2oc(C)nc2c1)c1ccccc1	14.7% (inactive)
Cn1c(Cc2cccc3ccccc23)nnc1SCC(=O)N1CCN(c2cccc(Cl)c2)CC1	12% (inactive)
O=C(CSc1nnc(-c2cccnc2)n1Cc1ccco1)c1ccc(Cl)cc1	27.8% (inactive)
Cc1ccc(S(=O)(=O)NCC(=O)OCC(=O)N2CCc3ccccc32)cc1	-3.8% (inactive)

Compound	inhibition
Cc1ccc2nc(Nc3ccccc3O)nc(-c3ccccc3)c2c1	10.3% (inactive)
COCCOC(=O)C1=C(C)NC(=O)CC1c1cc2c(cc1Br)OCO2 (stereo not drawn)	83.7% (active)
Cc1nc2c(-c3ccc(F)cc3)c(C)nn2c(C)c1CCC(=O)N1CCN(c2ccccn2)CC1	54.1% (active)
Cc1ccc(Cn2c(NC(=O)c3ccco3)nc3ccccc32)cc1	-9.7% (inactive)
CCCCCCCC(=O)NC(Nc1ccccc1OC)C(Cl)(Cl)Cl (stereo not drawn)	3.6% (inactive)
CCCCCN1CC(O)=C(c2nc(-c3ccc(Cl)cc3)cs2)C1=N	7.1% (inactive)
O=c1cc(O)nc(SCc2ccccc2Cl)[nH]1	1.2% (inactive)
CCOC(=O)c1[nH]c2ccc(OC)cc2c1NC(=O)N1CCOCC1	2.7% (inactive)
CCOc1cc(C(=O)Nc2ncccn2)cc(OCC)c1OCC	7.1% (inactive)
Cc1ccc2c(CSc3nncs3)cc(=O)oc2c1	86.8% (active)
COc1ccccc1/C=C/C1=NC(=C\N(C)C)/C(=O)O1	19.5% (inactive)
COc1cc(N=Cc2c(O)[nH]c3ccccc23)cc(OC)c1OC	63.9% (active)
O=C(Cn1[nH]c(=O)c2ccccc2c1=O)Nc1cccc(-c2nnc3n2CCCCC3)c1	25.7% (inactive)
Cc1cc2c(cc1C)N(C(=O)CN1C(=O)c3ccccc3C1=O)C(C)(C)c1ssc(=S)c1-2	3.4% (inactive)
Cc1ccc2cc(CCNC(=O)c3c(-c4ccccc4Cl)noc3C)c(=O)[nH]c2c1	21% (inactive)
O=C(CN1C(=O)CC(c2ccccc2)=Nc2ccccc21)NC1CCCCC1	52.2% (active)
CCOc1cccc(NC(=O)CC#N)c1	-5.8% (inactive)
N#C/C=C\Oc1ccc(Cl)cc1N	-2.6% (inactive)
CC(=O)N1CCc2cc(S(=O)(=O)Nc3ccccc3N3CCN(C)CC3)ccc21	-2.4% (inactive)
COc1ccccc1Oc1ccc(S(=O)(=O)Nc2cccnc2)cc1	87.6% (active)
N/C(=N\OC(=O)c1cc(-c2ccccc2)nc2ccccc12)c1ccncc1	29.8% (inactive)
COCCn1c(CN(Cc2ccccc2)Cc2ccccc2)nc2c1c(=O)n(C)c(=O)n2C	76.4% (active)
CCn1c(SCC(=O)c2ccc(Cl)s2)nnc1-c1cccs1	94.2% (active)
